Screens deposited in PubChem BioAssay by National Center for Advancing Translational Sciences (NCATS).
Only some compounds are listed: those with a hit (about 12% of all), similar ones and a draw of the others.
CHX counter = Cycloheximide Counterscreen for Small Molecule Inhibitors of Shiga Toxin; cell reporter, cycloheximide protein synthesis inhibition counterscreen; max response, %; hit rate 12% among 300,000; AID 2314, 2010; in the data active = max response mostly above about 13%, no sharp cut-off; inactive = mostly below about 14%; also: read at 38.3 µM for the half of the compounds with a filed dose; 0% is about no effect
NS1 inh = qHTS Assay for Inhibitors of Influenza NS1 Protein Function | hit rate 0.4% among 270,000 | Potency, µM (titrated, usually from 46.1 µM), inactives show at the top dose activity, positive = more growth | AID 2326, 2010; also: potency is read from the fitted curve at half-maximal effect; actives are rising curves; nearly all actives have a fitted effect of over 50% in size
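OD600 was taken as the measure of yeast growth restored by compound in an NS1-expressing S. cerevisiae strain. Cells had been washed out of glucose medium and diluted 1:100 into galactose -URA medium, pH 6.0.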
SARS PLP yeast = qHTS of Yeast-based Assay for SARS-CoV PLP. S. cerevisiae expressing SARS-CoV PLpro, growth rescue. Potency, µM (highest dose often 32.9 µM), for inactives: at the highest dose activity, positive = growth rescue, most hits filed as activators. AID 485353, 2010. hit rate 0.19% among 330,000; also: potency is read from the fitted curve at half-maximal effect; 0% is about no effect; nearly all actives have a fitted effect of over 55% in size
Shiga inhibitor = A qHTS for Small Molecule Inhibitors of Shiga Toxin; Vero cells, Shiga toxin protein synthesis inhibition reporter; inhibition, % at 38.7 µM; hit rate 9.2% among 290,000; in the data active = inhibition mostly above about 28%, no sharp cut-off; inactive = mostly below about 43%; also: 0% is about no effect
* hit, by the source's call; ? = inconclusive; . = not tested or not shown. Unless noted, calls follow the shape of the full dose curve.

SMILES	CHX counter	NS1 inh	SARS PLP yeast	Shiga inhibitor
Cc1occc1C(=O)Nc1sc2c(c1C(N)=O)CCC(C(C)(C)C)C2 (stereo not given)	-1	1%	7%	-4
O=c1cc(C(Cl)(Cl)Cl)oc2c1ccc1ccccc12	-1	-12%	0%	22
CC1CCN(C(=O)CSc2nnc(-c3ccco3)o2)CC1	-3	-8%	0%	-2
O=C(Nc1ccc2ccccc2c1)c1ccc(Br)o1	43*	-103%	-11%	86*
CN(C)c1ccc(C(CNS(=O)(=O)c2ccc(F)cc2)c2c[nH]c3ccccc23)cc1 (stereo not given)	-3	17%	-19%	-7
COc1ccc(C(=O)/C=C/c2ccccc2F)c(OC(=O)c2ccc([N+](=O)[O-])cc2)c1	49*	6%	6%	60
Cn1c2ccccc2c2nnc(NN)nc21	-1	2%	0%	25
COc1ccc(C2=NOC(C(=O)NCc3ccco3)C2)cc1 (stereo not given)	27*	-8%	-7%	72
CCCc1ccc(S(=O)(=O)N2CCN(C(C)C(=O)NCc3ccc(OC)cc3)CC2)cc1 (stereo not given)	.	.	1%	.
COc1ccc(OC)c(Cc2nnc(CCC(=O)NCc3ccsc3)o2)c1	17*	4%	2%	37*
CC(C)N1CCN(Cc2nc(-c3ccccc3)cs2)CC1CCO (stereo not given)	20*	-5%	2%	24
COc1ccc(NCc2cc(=O)oc3cc(NC(C)=O)ccc23)cc1	6	-2%	0%	2
COc1ccccc1N1CCN(/N=C/c2c(C)nn(-c3ccccc3)c2C)CC1	3	13%	-3%	8
COc1ccccc1C(=O)Nc1ccc2c(c1)CN(C(=O)CSC)CC2	9	-16%	0%	27
O=c1oc2ccccc2nc1/C=C(O)/C=C\c1ccccc1	36*	-30%	-22%	47*
CC(=O)Nc1cccc(NS(=O)(=O)c2c(C)noc2C)c1	.	.	-4%	.
CCN1C(=O)/C(=C/N(C)c2ccccc2)OC1=S	25*	-32%	-4%	67*
CCCCCN1CN(S(=O)(=O)c2cccs2)c2nc3ccccc3nc21	16*	-32%	1%	28
N/C(=N\OC(=O)c1ccc(F)cc1)c1ccc(Br)cc1	33*	-51%	-5%	70*
Cc1csc(NC(=O)CSc2nccn2C)n1	29*	5%	-9%	30
COc1ccc(N/N=C(C)/C(=N/O)C(=O)Nc2ccccc2)cc1	29*	.	-15%	74*
CCc1ccc2occ(CC(=O)Nc3ccc(OC)c(Cl)c3)c2c1	13	.	.	37*
CCc1nnc(NC(=O)c2ccc(S(=O)(=O)N3CCc4ccccc4C3)cc2)s1	-1	7%	-6%	-17
CN(C(=O)NC1CCCCC1)c1ccccc1	-3	-1%	0%	-11
CCOC(=O)N1CCN(C(=O)CSCc2ccc(C)cc2)CC1	-2	-13%	1%	-2
SMILES	CHX counter	NS1 inh	SARS PLP yeast	Shiga inhibitor
COc1ccc(OCc2cc(C(=O)N(C)C3CCOCC3)no2)c2ccccc12	47*	-26%	-4%	101*
CCOCCCNc1nc2c(c(=O)[nH]c(=O)n2C)n1CCCc1ccccc1	-3	-1%	6%	-7
CCOC(=O)c1oc2nc(C)c3c(c2c1N)CC(C)(C)OC3	9	-5%	0%	-2
COc1ccc(NC(=O)COC(=O)/C=C/C(=O)OCC(=O)Nc2ccc(OC)c(Cl)c2)cc1Cl	6	0%	3%	10
OC(COc1ccc2cc(Br)ccc2c1)CN1CCOCC1 (stereo not given)	11	-16%	-4%	37*
Cc1nc(Nc2ccccc2)sc1C	46*	.	-1%	71*
C[C@H](CO)N1C[C@H](C)[C@@H](CN(C)C(=O)NC2CCCCC2)Oc2ccc(NS(C)(=O)=O)cc2C1=O	.	.	-11%	.
O=C(O)c1nc(-c2ccccc2)[nH]c1C(=O)O	.	-12%	.	.
CCC(=O)Nc1cccc(NC(=O)c2cc3ccccc3o2)c1	45*	-38%	-17%	100*
CCc1ccc(NC(=O)c2cc(C)no2)cc1	47*	-1%	-1%	70*
